# Source: PubChem
# HT1080-NT tox: kills 2HG-producing HT-1080-NT fibrosarcoma cells. Potency, µM (highest dose often 46.1 µM), for the others: at the highest dose activity, negative = less viability, actives largely listed as cytotoxic. actives 1.6% (n = 360,000). HT-1080-NT fibrosarcoma viability, CellTiter-Glo ATP luminescence, 48 h;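 also: NT is the 2HG producing partner of a matched IDH1 knockdown line; potency is read from the fitted curve at half-maximal effect; 0% = DMSO-treated cells and -100% = media-only wells without cells; nearly all actives have a fitted effect of over 55% in size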
#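 Viability of the 2HG-overproducing fibrosarcoma line after 48 hours of compound exposure at 37 degrees C was determined by luminescence with CellTiter-Glo, and concentration-effect curves were then fitted and categorized.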
# HT1080 IDH1KD tx: HT-1080 IDH1 knockdown cell toxicity (counter line) | HT-1080 IDH1 knockdown viability, ATP luminescence, 48 h | Potency, µM (doses to about 46.1 µM), for inactives: at the top dose activity, negative = toxicity, usual class: cytotoxic | actives 2% (n = 360,000) | AID 686971;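 also: potency is read from the fitted curve at half-maximal effect; 0% = DMSO wells and -100% = cell-free medium wells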
#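 CellTiter-Glo luminescence after 48 h compound exposure at 37 degrees C of IDH1-knockdown HT-1080 cells in 5% FBS RPMI. %Activity scaled between DMSO wells and cell-free media wells, with curves fitted and assigned curve classes.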
# IL-1B inflam inh: inflammasome signaling inhibition, IL-1 beta readout | AID 743279 | THP-1 LPS/ATP IL-1B secretion, AlphaLISA, 16 h; stronger effect = lower value | actives 4.7% (n = 360,000) | activity change, % at 57.5 µM; in the data active = activity change below about -50%; inconclusive = mostly about -30% to -49%
#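 Secreted IL-1B measured by AlphaLISA bead assay after 16 h compound exposure of THP-1 cells; compounds (final up to 57.5 uM) added 1 h before LPS (250 ng/mL) and ATP (1.25 mM) stimulation; lower signal means less secretion.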
# ELG1 DNA repair: blocks ELG1-dependent DNA repair in HEK293T cells; HEK293T ELG1-luciferase reporter, luminescence, 16 h; DNA damage induced by 5-fluorouridine; Potency, µM (titrated, usually from 46.1 µM), without a hit: top-dose activity change, negative = inhibition, actives largely listed as inhibitors; actives 2.3% (n = 330,000); AID 504467; also: potency is read from the fitted curve at half-maximal effect; nearly all actives have a fitted effect of over 55% in size
#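 Overnight (16 hr) co-exposure of 2,000 cells/well to 5-fluorouridine and compound at 37 °C preceded detection. Luciferase was quantified via ONE-Glo luminescence; loss of signal denotes inhibition.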
# TDP1 cell CPT: DT40-hTDP1 cell growth loss with CPT | chicken DT40 Tdp1-/-;hTDP1 cells + 20 nM CPT, ATP luminescence, 48 h | Potency, µM (highest dose often 46.2 µM), without a hit: at the highest dose activity change, negative = growth inhibition, most hits filed as inhibitors | actives 12% (n = 420,000) | AID 686979; also: potency is read from the fitted curve at half-maximal effect; nearly all actives have a fitted effect of over 55% in size
#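 Chicken DT40 Tdp1-/- cells stably complemented with human TDP1 were seeded at 400 cells/well in medium containing 20 nM camptothecin, exposed to pin-transferred compounds, and grown at 37 °C for at least 48 hr. Viability was read as ATP luminescence.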
# TDP1 cell noCPT: qHTS for Inhibitors of human tyrosyl-DNA phosphodiesterase 1 (TDP1): qHTS in cells in absence of CPT; Potency, µM (series often up to 46.2 µM), without a hit: top-dose activity change, negative = growth inhibition, actives largely listed as inhibitors; DT40 Tdp1-/- hTDP1 cells, no CPT, ATP luminescence, 48 h; actives 15% (n = 420,000); also: potency is read from the fitted curve at half-maximal effect; nearly all actives have a fitted effect of over 55% in size
#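 No-CPT arm: Tdp1-/-;hTDP1 DT40 cells (400/well) plus compounds, incubated ≥48 hr at 37 °C. Readout CellTiter-Glo luminescence.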
# * hit, by the source's call; ? = inconclusive; · = no result given; ! = repeats disagree. Compounds with a hit are over-represented: about 19% of the library has one in this group of screens. Unless noted, calls follow the shape of the dose curve; as a rule, active = well fitted curve in the direction sought with a large enough effect; inconclusive = small, poorly fitted or top-dose-only effect, or another doubt; inactive = no such curve, though single readings can be large; an effect the other way counts as inactive or inconclusive. Unless noted, % is scaled to controls: 0 for no effect and ±100 for the full control effect.
SMILES,HT1080-NT tox,HT1080 IDH1KD tx,IL-1B inflam inh,ELG1 DNA repair,TDP1 cell CPT,TDP1 cell noCPT
COc1ccc(-c2ccc(C(=O)NC3CCCCC3)c3occc23)c(C)c1,?,?,-28,·,21µM*,18µM*
Clc1cccc(N2CCN(c3nnnn3-c3ccccc3)CC2)c1,-10%,-11%,13,-10%,-13%,-3%
COc1ccc(N2CCN(C(=O)C(CC(C)C)NS(=O)(=O)c3ccc4nc(C)sc4c3)CC2)cc1 (stereo not given),·,·,·,·,12µM*,-82%
c1ccc2c(c1)CCN(c1ncnc3nc[nH]c13)C2,15%,11%,25,3%,?,?
CCCCCC(=O)NNC1CC(=O)N(c2ccccc2)C1=O (stereo not given),6%,11%,14,16%,0%,-6%
COC(=O)c1ccc(C23CC4(C2)[C@H](CN(C)[C@@H]4c2ccccc2)C3c2ccc(Cl)nc2)cc1 (stereo not given in full),-1%,-1%,4,-7%,?,15µM*
COc1cc2[nH]c(=S)nc(NCc3ccc(C)cc3)c2cc1OC,3%,1%,-8,-20%,?,23µM*
CC1CCCC(NC(=S)NC(=O)c2ccco2)C1C (stereo not given),-6%,-10%,15,19%,15µM*,?
O=C(c1ccc(CSc2nc3ccncc3n2Cc2ccccc2F)cc1)N1CCCCC1,·,·,·,·,-4%,?
O=Cc1ccc(Cl)cc1,·,·,·,·,13%,-8%
COc1ccc(NC2=NC3(CCCCC3)N=C(N)N2)cc1,11%,8%,-85*,0%,-14%,-22%
O=C(c1ccc(S(=O)(=O)N2CCCC2)cc1)N1CCCCCC1,3%,4%,0,0%,-25%,21%
Cc1ccc(NS(=O)(=O)c2ccc(C(=O)N3CCOCC3)cc2)cc1,-5%,-10%,20,0%,?,?
COc1cc(/C=C2\SC(N3CCc4ccccc4C3)=NC2=O)cc(OC)c1OC,1%,10%,-67*,18µM*,21µM*,16µM*
CCOc1ccc(NC(=O)CCc2c(C)nc3c(c(C)nn3-c3ccccc3)c2C)cc1,·,·,·,·,-24%,-22%
O=C(Nc1ccc(Br)cc1)c1cccc(N2C(=O)C3C4C=CC(C4)C3C2=O)c1 (stereo not given),-8%,-7%,-23,?,23µM*,?
CCOC(=O)c1[nH]c2ccc(Br)cc2c1NC(=O)CCN1CCC(C)CC1,?,?,-15,4%,?,18µM*
O=C(Nc1ccc(NC(=O)c2ccc([N+](=O)[O-])o2)cc1Cl)c1ccco1,-13%,?,·,-2%,?,?
Cc1cc(C)n(CC(O)CN(c2ccccc2)S(=O)(=O)c2ccccc2)n1 (stereo not given),11%,12%,3,-13%,-8%,?
NC(=O)C1CCCN(CCc2ccccc2)C1 (stereo not given),8%,3%,6,-17%,-14%,-11%
Cc1ccc(NC(=O)CN(C)C(=O)CSc2ccccc2F)cc1,3%,-2%,-1,4%,1%,-16%
CC1(C(=O)NS(=O)(=O)c2ccc(F)cc2F)CCN1C(=O)CCc1ccc(Cl)cc1Cl (stereo not given),-1%,2%,14,·,-4%,2%
COc1ncc2nc(-c3ccc(F)cc3)c(=O)n(-c3ccccc3)c2n1,·,·,·,·,1%,3%
COc1cc(C(=O)NCC(=O)N2CCN(S(=O)(=O)c3cc(C)ccc3C)CC2)cc(OC)c1OC,7.3µM*,6.5µM*,91,-19%,5.8µM*,3.7µM*
COc1ccc(S(=O)(=O)N(CC(=O)Nc2ccc3c(c2)OCO3)c2ccccc2OC)cc1,-3%,-18%,-9,?,21µM*,15µM*
SMILES,HT1080-NT tox,HT1080 IDH1KD tx,IL-1B inflam inh,ELG1 DNA repair,TDP1 cell CPT,TDP1 cell noCPT
O=C(C[n+]1ccccc1Cl)c1ccccc1,·,·,·,·,-8%,-26%
CC(=O)N1CCC2(CC1)CN(Cc1ccc(C#N)cc1)C2,·,·,·,·,-2%,-7%
COc1ccc(CCNC(=O)CN(c2cc(C)cc(C)c2)S(=O)(=O)c2c(C)noc2C)cc1OC,11%,18%,-4,-2%,?,18µM*
COc1ccccc1CN(C(=O)CCl)C(C(=O)NC1CCCCC1)c1ccncc1 (stereo not given),7%,4%,5,7%,17%,3%
CCS(=O)(=O)c1ccc2oc(Nc3cc(C)cc(C)c3)nc2c1,3%,-22%,-10,?,?,?
CSc1cccc(NC(=O)CN(c2ccccc2)S(=O)(=O)N(C)C)c1,-4%,?,13,-1%,26µM*,29µM*
CN(Cc1ccccc1)C(=O)c1[nH]cnc1C(=O)NCc1ccc(CNC(=O)OC(C)(C)C)cc1,-20%,3%,9,?,?,13µM*
O=C(c1ccc(C(F)(F)F)cc1)N1CCC(=O)N([C@H](COCc2ccc(C(F)(F)F)cc2)Cc2ccccc2)CC1,?,?,0,·,23µM*,?
CC(C(=O)OCC(=O)c1ccc([N+](=O)[O-])cc1)N1C(=O)C2C3CCC(C3)C2C1=O (stereo not given),13%,14%,-5,5%,16µM*,?
O=C(C[n+]1ccc2ccccc2c1)c1cccc2ccccc12,?,?,?,?,13µM*,8.2µM*
Cc1ccc(S(=O)(=O)N2CCCOC2CNC(=O)C(=O)NCCc2c[nH]c3ccccc23)cc1 (stereo not given),-14%,-16%,-60*,23µM*,15µM*,18µM*
NC(=O)COc1ccc(NC(=O)CC23CC4CC(CC(C4)C2)C3)cc1,-15%,-5%,5,-9%,-3%,1%
C=CCC[C@@H](Cc1ccc(F)cc1)C(=O)OC[C@H](Cc1c[nH]c2ccccc12)NC(=O)[C@@H](CC=C)CC(=O)N[C@@H](CO)Cc1ccccc1,-2%,-1%,-3,-20%,21µM*,?
Cc1cc(C)c2cc3c(N)c(C(=O)N4CCOCC4)sc3nc2c1,0%,-6%,-76*,5%,-8%,?
